Results as given in the supplement of paper PMC7801607.

Tests used:
CHO = assay: % viability of CHO cells (MTT); higher = less toxic; settings: 48 h
Procedure, shortened: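 After overnight attachment of CHO cells seeded at 10^6 cells/well in 200 µL, the medium was exchanged for fresh medium holding compound at 2 or 20 µM. Exposure lasted 48 h. Survival was read with the colorimetric tetrazolium (MTT) assay and expressed as percent of untreated cells.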

HepG2-A16-CD81 = assay: % inhibition of HepG2 viability (CellTiter-Glo); higher = more toxic; settings: 5 µM;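 note: HepG2-A16-CD81 hepatoma cells plated as in the liver-stage assay but without sporozoites, with DMSO wells as negative and 25 µM puromycin as positive control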
[1] = system: Plasmodium falciparum NF54 stage IV/V gametocytes; assay: % inhibition of gametocyte viability (PrestoBlue); higher = more inhibition; settings: 48 h
Procedure, shortened: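 Compound at 1 or 5 µM was incubated with Stage IV/V NF54 gametocytes (2% gametocytaemia, 5% haematocrit) for 48 h at 37 °C, stationary and hypoxic. A 2 h PrestoBlue step followed, with fluorescence read at 612 nm on transferred supernatant. Inhibition of gametocyte viability, in percent, was normalised to vehicle and kill controls from a single run.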

[2] = system: Plasmodium falciparum NF54 asexual blood stage; assay: % inhibition of asexual blood stage proliferation (pLDH); higher = more inhibition; settings: 72 h
Procedure, shortened: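 Compound was tested at 2 or 20 µM against Plasmodium falciparum NF54 ring stages (1% haematocrit, 2% parasitaemia) for 72 h at 37 °C in 4% CO2, 3% O2 and 93% N2. Survival was read at 620 nm with the parasite lactate dehydrogenase assay, and inhibition of asexual proliferation was given as a percentage of controls.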

[3] = system: Plasmodium falciparum NF54 stage IV/V gametocytes; assay: % inhibition of gametocyte viability (ATP bioluminescence); higher = more inhibition; settings: 24 h
Procedure, shortened: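 Compound at 1 or 5 µM was tested on stage IV/V NF54 gametocytes, enriched on density gradients and plated at 30,000 per well in 96-well plates. After 24 h at 37 °C, ATP was quantified by Promega BacTiter Glo bioluminescence. Values are percent inhibition of gametocyte viability from one run, normalised to controls.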

[4] = system: Plasmodium falciparum NF54 stage IV/V gametocytes; assay: % inhibition of gametocyte viability (luciferase reporter); higher = more inhibition; settings: 48 h
Procedure, shortened: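 Compound at 1 or 5 µM was added to stage IV/V NF54-Pfs16-GFP-Luc gametocytes (2% gametocytaemia, 2% haematocrit) and incubated stationary and hypoxic at 37 °C for 48 h. A GloMax-Multi+ reader measured luminescence over 10 s integration on 30 µL lysate plus 30 µL Promega luciferin substrate. Percent inhibition values were normalised to controls within a single run.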

SMILES	% viability of CHO cells (CHO; 2 µM)	% viability of CHO cells (CHO; 20 µM)	% inhibition of HepG2 viability (HepG2-A16-CD81)	% inhibition of gametocyte viability ([1]; 1 µM)	% inhibition of gametocyte viability ([1]; 5 µM)	% inhibition of asexual blood stage proliferation ([2]; 2 µM)	% inhibition of asexual blood stage proliferation ([2]; 20 µM)	% inhibition of gametocyte viability ([3]; 1 µM)	% inhibition of gametocyte viability ([3]; 5 µM)	% inhibition of gametocyte viability ([4]; 1 µM)	% inhibition of gametocyte viability ([4]; 5 µM)
CCCCc1ccc(C(=O)O)nc1	90.2%	130%	-0.607%	< 0%	2.97%	83.3%	44%	5.47%	< 0%	7.1%	6.9%
CN1C(=O)C(c2ccccc2)C(=O)N(c2ccccc2)c2cc(C(F)(F)F)ccc21 (stereo not drawn)	95.2%	110%	3.09%	20.2%	14.5%	-15.6%	32.9%	< 0%	< 0%	11.6%	< 0%
COc1ccccc1CN[C@H]1C2CCN(CC2)[C@H]1C(c1ccccc1)c1ccccc1	102%	117%	-1%	17.5%	8.85%	-2.68%	93%	7.68%	29.7%	15.2%	< 0%
C[C@@]1(O)[C@H](O)[C@@H](CO)O[C@H]1n1ccc2c(N)ncnc21	127%	92%	-1.39%	< 0%	2.26%	14.8%	43.2%	12.3%	7.84%	1.8%	< 0%
CCN1CCN(Cc2nc3ccc([N+](=O)[O-])cc3c(=O)n2-c2ccccc2F)CC1	105%	105%	-4.34%	< 0%	< 0%	33%	24.4%	13.8%	17.7%	9.48%	< 0%
COC(=O)Nc1nc2ccccc2[nH]1	99.1%	110%	-1.93%	< 0%	< 0%	6.96%	10.6%	1.54%	< 0%	< 0%	< 0%
COc1cc(C(C)(C)CCCC(C)C)cc(OC)c1OC	108%	76.7%	7.92%	11.5%	6.64%	-22%	48.9%	2.47%	< 0%	8.33%	< 0%
C[N+]1(C)CCCC(OC(=O)C(O)(c2ccccc2)c2ccccc2)C1 (stereo not drawn)	122%	140%	-0.474%	23.3%	9.34%	26%	73.9%	< 0%	< 0%	< 0%	3.73%
CC(C)Oc1cccc(NC(=O)c2ccccc2C(F)(F)F)c1	88.6%	112%	3.41%	2.75%	< 0%	2.15%	9.83%	3.08%	< 0%	< 0%	< 0%
Nc1c(C(=O)NCc2ccco2)c2nc3ccccc3nc2n1CCN1CCCCC1	104%	57.3%	10.7%	23.5%	46.1%	77.4%	116%	51.4%	59.7%	13.7%	0.236%
C[C@H]1CC[C@]2(NC1)O[C@H]1C[C@H]3[C@@H]4CC[C@H]5C[C@@H](O)CC[C@]5(C)[C@H]4CC[C@]3(C)[C@H]1[C@@H]2C	105%	117%	-5.8%	13.5%	28.1%	35.3%	33.7%	< 0%	< 0%	14.1%	0.706%
NC1(C(=O)O)CCP(=O)(O)CC1 (stereo not drawn)	113%	81.6%	-2.82%	< 0%	< 0%	12.3%	13.4%	< 0%	< 0%	< 0%	9.64%
O=C(NC12CC3CC(CC(C3)C1)C2)c1cc2ccccc2[nH]1	103%	134%	5.16%	36.4%	12.5%	35%	73.8%	< 0%	< 0%	< 0%	< 0%
